From the supplement of paper PMC10338343
± gives the standard deviation.

The sequences below were run on EfPiwi piRISC loaded with piRNA #1 (26 nt) (assay: pre-steady-state target cleavage rate (min^-1); auxiliary factor: 500 nM Ephydatia muelleri Gtsf1; guide: piRNA #1 5'p-UGAGGUAGUAGGUUGUAUAGUAUCCA; MIWI and MILI are mouse PIWI proteins and EfPiwi is from a freshwater sponge; tags in brackets are library labels; higher = faster piRNA-guided slicing of the target).
How it was run: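 A burst-and-steady-state fit was used to obtain the pre-steady-state cleavage rate. The input data were sequencing reads of uncleaved targets, normalised to depth and to weakly complementary targets, from a […] transcribed, DNA-blocked target RNA library mixed with 1 nM active affinity-purified piRISC holding one synthetic guide, with or without 500 nM GTSF1 partner protein, in HEPES–potassium acetate buffer at 33 °C for 0–8 or 0–960 min. Three trials were pooled and k3 was capped at 0.0001 min^-1.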
For GGAGACCAUACUGUACAACCUACUACCUCA, the “pre-steady-state target cleavage rate” value was 0.0144 ± 0.0056. GGAGACCAUACUAUCAACCUACUACCUCA was tested, and the “pre-steady-state target cleavage rate” value was 0.0101 ± 0.005. For GGAGUUGAUACUAUACAACCUACUACCUCA, the “pre-steady-state target cleavage rate” value was 0.193 ± 0.06. For GGAGACCAUGCUAUACAACCUACUACCUCA, the “pre-steady-state target cleavage rate” value was 0.00746 ± 0.0043. With GGAGAGGAUACUAUACAACCUACUACCUACA the “pre-steady-state target cleavage rate” value was 0.00995 ± 0.0044. GGAGUGGAUACAAUACAACCAACUACCUCA was tested, and the “pre-steady-state target cleavage rate” value was 0.00289 ± 0.0015. With GGAGACCAUACUAUUACAACCUACUACCUCA the “pre-steady-state target cleavage rate” value was 0.0115 ± 0.0046. In the case of GGAGAGGAUACAAAACAACCUACUACCUCA, the “pre-steady-state target cleavage rate” value is reported as 0.00656 ± 0.0047. GGAGUGGAUACUAUACAAGCUUCUACCUCA was tested, and the “pre-steady-state target cleavage rate” value was 0.00507 ± 0.0021. With GGAGAGGAUACUAUUCAUCCUACUACCUCA the “pre-steady-state target cleavage rate” value was 0.00619 ± 0.0034. GGAGACCUUAGUAUACAACCUACUACCUGA was tested, and the “pre-steady-state target cleavage rate” value was 0.00359 ± 0.0036. GGAGAGGAUACUAUACAACCUCACUACCUCA was tested, and the “pre-steady-state target cleavage rate” value was 0.00378 ± 0.0026. GGAGACCUAACUAUACAAGCUAGUACCUCA was tested, and the “pre-steady-state target cleavage rate” value was 0.00423 ± 0.0037. With GGAGACGAUACUAUACAACCAUCUACCUCA the “pre-steady-state target cleavage rate” value was 0.00359 ± 0.001. GGAGACCAUACUAUACAACCUUCUACCUCA was tested, and the “pre-steady-state target cleavage rate” value was 0.00625 ± 0.0028. In the case of GGAGACCUAACUAUACAACCUACUACAUCA, the “pre-steady-state target cleavage rate” value is reported as 0.0146 ± 0.0083. With GGAGAGGAUACUAUACAACCUACUACAUCA the “pre-steady-state target cleavage rate” value was 0.00573 ± 0.0027. With GGAGACGAUACUAUACAACCUACUACCUGCA the “pre-steady-state target cleavage rate” value was 0.00933 ± 0.0034. For GGAGUGCAUAGUAUACAACCUACUACCUCA, the “pre-steady-state target cleavage rate” value was 0.0131 ± 0.0064. With GGAGAGGAUACUAUACAAGCUACUUCCUCA the “pre-steady-state target cleavage rate” value was 0.00375 ± 0.0015. In the case of GGAGUGCAUACUAUACAACCUACUACGUCA, the “pre-steady-state target cleavage rate” value is reported as 0.00318 ± 0.0018. In the case of GGAGACCUUGACUAUACAACCUACUACCUCA, the “pre-steady-state target cleavage rate” value is reported as 0.00922 ± 0.0051. With GGAGACGAAACUAUUCAACCUACUACCUCA the “pre-steady-state target cleavage rate” value was 0.00439 ± 0.0036. For GGAGACGAUACUAUACAACGUACAACCUCA, the “pre-steady-state target cleavage rate” value was 0.00279 ± 0.0018. For GGAGAGGAUACUUUACAACCUAGUACCUCA, the “pre-steady-state target cleavage rate” value was 0.00261 ± 0.0016. For GGAGACCUUACUAUACAACCUACUAGCUCA, the “pre-steady-state target cleavage rate” value was 0.00255 ± 0.0017. For “GGAGAGGAUACUAUACAACCUACUACCUCC [g2:g25:cont:t1C]”, the “pre-steady-state target cleavage rate” value was 0.12 ± 0.046. In the case of GGAGACGGAUACUAUACAACCUACUACCUCA, the “pre-steady-state target cleavage rate” value is reported as 0.221 ± 0.062. With GGAGUGGAUACAAUACAAGCUACUACCUCA the “pre-steady-state target cleavage rate” value was 0.00566 ± 0.0028. For GGAGUGGAUACUAUACAACCUACUACCACA, the “pre-steady-state target cleavage rate” value was 0.00561 ± 0.0019. For GGAGACCUAUCUAUACAACCUACAACCUCA, the “pre-steady-state target cleavage rate” value was 0.00366 ± 0.0032. For GGAGACCUUAUCUAUACAACCUACUACCUCA, the “pre-steady-state target cleavage rate” value was 0.0368 ± 0.017. GGAGACGAUACUAUACAACCUACAACCUGA was tested, and the “pre-steady-state target cleavage rate” value was 0.00441 ± 0.0022. In the case of GGAGACCAUACUAUACAACCUACUUGCUCA, the “pre-steady-state target cleavage rate” value is reported as 0.00354 ± 0.002. In the case of GGAGAGGAUACUAUAACAACCUACUACCUCA, the “pre-steady-state target cleavage rate” value is reported as 0.0661 ± 0.025. For GGAGUGGAAACUUUACAACCUACUACCUCA, the “pre-steady-state target cleavage rate” value was 0.00583 ± 0.0037. With GGAGACCAUACUAUCACAACCUACUACCUCA the “pre-steady-state target cleavage rate” value was 0.0399 ± 0.014. In the case of GGAGACCUUAGUAUACAACCUACUACCUCA, the “pre-steady-state target cleavage rate” value is reported as 0.0563 ± 0.02. GGAGACCAUACUAUACAAGCUACUUCCUCA was tested, and the “pre-steady-state target cleavage rate” value was 0.00551 ± 0.0027. In the case of GGAGACGAUACUAUACAACCUACUACUCA, the “pre-steady-state target cleavage rate” value is reported as 0.00549 ± 0.0025.
